# Screening results deposited in PubChem BioAssay by National Center for Advancing Translational Sciences (NCATS).
# Pf growth 48h – inhibits P. falciparum growth in the first generation, 48 h; Potency, µM (highest dose often 28.7 µM), inactives show at the top dose activity change, negative = inhibition, usual class: inhibitors; hit rate 5.9% among 310,000; P. falciparum luciferase growth in erythrocytes, 48 h; note: potency is the fitted concentration of half-maximal effect; % is set by controls: 0 for no effect and ±100 for the full control effect
#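 Luminescence readout; reporter = integrated firefly luciferase in P. falciparum. RBC culture at 2% hematocrit, 0.1% parasitemia final, 37 C/5% CO2; decreased signal taken as growth inhibition.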
# Pf growth 96h – inhibits malaria parasite growth, 96 h; P. falciparum luciferase reporter growth, 96 h; Potency, µM (series often up to 28.7 µM), inactives show top-dose activity change, negative = inhibition, actives largely listed as inhibitors; hit rate 6.9% among 320,000; note: potency is the fitted concentration of half-maximal effect; % is set by controls: 0 for no effect and ±100 for the full control effect
#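 96 h incubation, 37 C, 5% CO2, of luciferase-reporter P. falciparum-infected RBCs (2% hematocrit, 0.05% parasitemia final) with test compounds; endpoint luminescence.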
# CHX counter – affects cycloheximide protein synthesis inhibition readout, counter-screen; hit rate 12% among 300,000; max response, %; cell reporter, cycloheximide protein synthesis inhibition counterscreen; in the data active = max response mostly above about 13%, no sharp cut-off; inactive = mostly below about 14%; note: read at 38.3 µM for the half of the compounds with a filed dose; 0% is about no effect
# NS1 inh – blocks influenza NS1 protein function; hit rate 0.4% among 270,000; Potency, µM (series often up to 46.1 µM), inactives show at the highest dose activity, positive = more growth; calls by dose curve; note: potency is the fitted concentration of half-maximal effect; actives are rising curves; nearly all actives have a fitted effect of over 50% in size
#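 Read-out: OD600 growth recovery of NS1-expressing budding yeast. Cells grown overnight at 30C in -URA glucose medium, washed, resuspended and diluted 1:100 in 2% galactose assay medium, pH 6.0. Same strain lacking NS1 served as positive control.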
# Shiga inhibitor – Shiga toxin inhibition; hit rate 9.2% among 290,000; inhibition, % at 38.7 µM; Vero cells, Shiga toxin protein synthesis inhibition reporter; in the data active = inhibition mostly above about 28%, no sharp cut-off; inactive = mostly below about 43%; note: 0% is about no effect
# The depositor's hits bear a star; ? = inconclusive; nt = no result shown; [ ] = dose if it differs, or a comment. The list is not random: actives were taken first. Their share in the collection is about 21%. Unless noted, calls come from the whole dose curve; as a rule, active = well fitted inhibition curve with a large enough effect; inconclusive = small, poorly fitted or top-dose-only effect, or another doubt; inactive = no such curve, though single readings can be large or run the other way.
SMILES,Pf growth 48h,Pf growth 96h,CHX counter,NS1 inh,Shiga inhibitor
O=C(CN1CCN(Cc2ccccc2)CC1)N/N=C/c1ccccc1F,-10%,13%,-2,0%,23
COc1ccc(-c2cc(C(=O)Nc3ccc(C(N)=O)cc3)c3ccccc3n2)cc1,-28%,?,16*,-9%,65*
Cc1n(C)c2cc(Cl)ccc2[n+]1Cc1ccccc1,2.9µM*,22%,-2,nt,-20
COc1cccc(C(C(=O)NCc2ccco2)N(Cc2ccco2)C(=O)Cn2nnc3ccccc32)c1 (centres undefined),0%,-5%,-2,13%,-10
CCCSc1ccc2nc(NC(=O)OC)[nH]c2c1,111%,223%,35*,-5%,141*
Cn1nc(C(=O)OCC(=O)Nc2ccc3ccccc3c2)c2ccccc2c1=O,-1%,30%,-1,nt,-6
CCOC(=O)CCP(=O)(O)C(O)c1ccccc1 (centres undefined),nt,38%,1,3%,-22
COC(=O)C(Cc1c[nH]c2ccccc12)NC(=O)c1ccc2nc[nH]c2c1 (centres undefined),156%,268%,nt,nt,nt
COc1cccc(NC(=O)Nc2ccc(C)c(Cl)c2)c1,-68%,38%,45*,0%,78*
COCCNC(=O)NC(=O)CN1CCN(C(c2ccccc2)c2ccccc2)CC1,?,?,-3,nt,18
O=C(NCCSCc1ccc(Cl)cc1)c1cccs1,3.3µM*,10µM*,9,-44%,-6
O=C(Nc1ccc(OC(F)(F)F)cc1)C1=NCCN1,1%,-9%,40*,-1%,38*
CCOC(=O)C1CCN(C(=O)Nc2ccc3snnc3c2)CC1,?,nt,-3,-12%,14
S=C1NC2(CCCC2)N=C1c1ccccc1,7%,0%,21*,nt,39
CCc1ccc(NC(=O)Nc2ccon2)cc1,159%,?,68*,-22%,62*
COC(=O)/C(C#N)=C/c1c[nH]c2ccccc12,7%,?,37*,nt,103*
O=C(Nc1ccccc1)C1CCCCC1,-14%,-16%,6,2%,5
Cc1oc(-c2ccccc2)nc1CN1C(=O)C(C)N=C(c2ccccc2F)c2cc(Cl)ccc21 (centres undefined),?,2.3µM*,-2,-19%,-14
Cc1cccc(OCC(=O)Nc2ccccc2N2CCCCC2)c1C,12µM*,1.9µM*,nt,nt,nt
COc1ccccc1OCc1nc(-c2cccc([N+](=O)[O-])c2)no1,1%,41%,16,4%,24
Cc1ccc(O)c(NC(=O)c2noc3c2CCc2ccccc2-3)c1,?,9.3µM*,43*,nt,87*
N=C(N)N1CCc2ccccc2C1,7%,1%,3,0%,14
COc1cccc(CN2CCN(Cc3cccc4nonc34)CC2CCO)c1 (centres undefined),3%,?,-2,-2%,21
CN(C)/C=C1\C(=O)ON=C1c1ccccc1,2%,3%,-3,nt,-16
CCn1c(SCC(=O)N2CCc3ccccc32)nnc1-c1c[nH]c2ccccc12,9.3µM*,nt,-2,-28%,-11
SMILES,Pf growth 48h,Pf growth 96h,CHX counter,NS1 inh,Shiga inhibitor
CC(C)Cn1cnc2c(c(-c3ccccc3)c(-c3ccccc3)n2Cc2ccco2)c1=N,nt,2.1µM*,-4,3%,-6
O=C(CCC(=O)N1CCc2ccccc21)N1CCc2ccccc21,nt,nt,nt,21%,nt
CCCCCCCCC(NC(=O)c1ccc(C#N)cc1)C(=O)NCCC (centres undefined),3%,?,nt,nt,nt
CCOc1ccc(C2C(C(=O)c3ccco3)=C(O)C(=O)N2CCCn2ccnc2)cc1OC (centres undefined),26%,28%,16*,2%,11
Cc1cc(C)n(-c2nc3ccccc3nc2N2CCC(C)CC2)n1,9.3µM*,nt,1,-65%,40
Cc1onc(-c2ccccc2)c1C(=O)NCc1ccccn1,?,nt,-3,-10%,21
Cc1ccc(C(=O)Nc2ccccc2C(=O)NCc2ccccc2)cc1,?,?,8,5%,8
Cc1cc(C)c2c(N)c(C(=O)N/N=C/c3ccccc3)sc2n1,113%,75%,59*,0%,121*
COC(=O)c1ccc(Nc2nc(C)nc3c2nnn3Cc2ccccc2)cc1,-23%,?,-2,10%,-10
O=c1[nH]c(/C=C/c2ccccc2OC(F)F)nc2c1cnn2-c1ccccc1,29%,66%,-2,18%,1
O=[N+]([O-])c1cc([N+](=O)[O-])c(Oc2ccc(Br)cc2Br)cc1NN1CCCCC1,59%,12µM*,-2,-10%,1
C/C(=N/NC(=O)C1CCCC1)c1ccc(NC(=O)C(F)(F)F)cc1,3%,?,19*,8%,32
O=C(O)CCc1nc2ccccc2[nH]1,-99%,-23%,nt,-6%,nt
S=C(Nc1ccc(Cl)cc1Cl)N1CCCCC1,25%,?,17*,12%,52
O=C(Nc1ccc2c(c1)OCCO2)C1CCN(S(=O)(=O)c2ccc(Br)s2)CC1,nt,51%,30,-34%,25
CCOC(=O)C(=CNc1ccc(-c2ccco2)c(Cl)c1)C(=O)OCC,?,?,-3,11%,-8
CCOc1ccc(N2CC(C(=O)Nc3cccc(C(=O)NC4CC4)c3)CC2=O)cc1 (centres undefined),?,-27%,nt,nt,nt
CC1CCN(C(=O)CCNC(=O)Cn2cnc3sc4c(c3c2=O)CCCC4)CC1,nt,nt,1,1%,-6
O=C(/C=C/c1ccco1)NCC1COc2ccccc2O1 (centres undefined),6%,-11%,36*,-7%,40
COCCNC(=O)C1Cc2cc(S(=O)(=O)N3CCCC3)ccc2N1C(C)=O (centres undefined),-7%,?,-3,13%,-14
C=COC(=O)CSc1nc(-c2cccs2)ccc1C#N,54%,28%,31*,1%,38
CCN1CCN(c2ccc(S(=O)(=O)N3CCCCC3)cc2NC(=O)COc2ccccc2)CC1,12µM*,?,nt,nt,nt
Cc1cc2ccccn2c1C(=S)NC(=O)c1ccccc1,11%,-24%,16,-3%,37*
O=C(Nc1ccc(Cc2ccc(NC(=O)C3CC3)cc2)cc1)C1CC1,-7%,31%,1,nt,-9
C#CCSc1ncc(-c2ccccc2)cn1,358%,54%,44*,nt,77*
COc1ccc(Cn2c(-c3ccccc3)nc3c(c(=O)c4ccccc4n3C)c2=O)cc1,-15%,12µM*,-3,9%,-3
O=C1c2ccccc2C(=O)N1CCOc1ccccc1Cl,1%,-46%,-3,-16%,-18
COc1ccc(Nc2nc(-c3cccs3)cs2)cc1,316%,0.52µM*,41*,3%,42*
Cc1cc(C)c2nc(-c3cccc(Cl)c3)c(C)c(C(=O)N3CCOCC3)c2c1,12µM*,?,11,-4%,-29
COC(=O)c1ccccc1NC(=S)NC(=O)c1ccc2c(c1)OCO2,21%,?,11,-17%,3
